Reference: the supplement of paper PMC10849652
The full data set covers some 8,800 targets. This sample favours those with a hit. About 0.5% of all pairs of compound and target were hits. Values without a mark were called inactive.

Key:
Assay in all cases: log2 fold change, soluble protein after heating vs DMSO (PISA); higher = thermal stabilisation; K562 lysate, 10 uM; active = over 0.2 and 3.5 SD of the protein, either way, in both replicates (recomputed)
lapatinib = compound: CS(=O)(=O)CCNCc1ccc(-c2ccc3ncnc(Nc4ccc(OCc5cccc(F)c5)c(Cl)c4)c3c2)o1 [lapatinib]
Procedure, shortened: (§1)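 K562 pellets were dounce-homogenised in PBS pH 7.4 with 1 mM MgCl2, and the crude extract at 1 mg/mL protein was treated with 10 μM compound for 30 min. Aliquots were heated for 3 min across 48°C-58°C, pooled, and brought to 0.5% NP-40 at 4°C; soluble protein was the supernatant after 21,000xg for 90 min. Soluble protein was quantified by TMTpro 16plex LC-MS/MS with channel sums equalised, and reported as log2 fold change in thermal stability against DMSO controls, with values from duplicates.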

crizotinib = compound: C[C@@H](Oc1cc(-c2cnn(C3CCNCC3)c2)cnc1N)c1c(Cl)ccc(F)c1Cl [crizotinib]
Procedure, shortened: as §1

[1] = compound: C[C@H](C1=CC=C(C=C1)C(=O)NC2=C3C=CNC3=NC=C2)N
Procedure, shortened: as §1

duvelisib = compound: C[C@H](Nc1ncnc2nc[nH]c12)c1cc2cccc(Cl)c2c(=O)n1-c1ccccc1 [duvelisib]
Procedure, shortened: as §1

gandotinib = compound: Cc1cc(Nc2cc(CN3CCOCC3)c3nc(C)c(Cc4ccc(Cl)cc4F)n3n2)n[nH]1 [gandotinib]
Procedure, shortened: as §1

tozasertib = compound: Cc1cc(Nc2cc(N3CCN(C)CC3)nc(Sc3ccc(NC(=O)C4CC4)cc3)n2)n[nH]1 [tozasertib]
Procedure, shortened: as §1

doramapimod = compound: Cc1ccc(-n2nc(C(C)(C)C)cc2NC(=O)Nc2ccc(OCCN3CCOCC3)c3ccccc23)cc1 [doramapimod]
Procedure, shortened: as §1

[2] = compound: Cc1cccc(CC(=O)N2CCc3c2ccc(-c2cn(C)c4ncnc(N)c24)c3F)n1
Procedure, shortened: as §1

nilotinib = compound: Cc1cn(-c2cc(NC(=O)c3ccc(C)c(Nc4nccc(-c5cccnc5)n4)c3)cc(C(F)(F)F)c2)cn1 [nilotinib]
Procedure, shortened: as §1

[3] = compound: Cc1nc(Nc2n[nH]c3c2CN(C(=O)N[C@H](CN(C)C)c2ccccc2)C3(C)C)c2sccc2n1
Procedure, shortened: as §1

dasatinib = compound: Cc1nc(Nc2ncc(C(=O)Nc3c(C)cccc3Cl)s2)cc(N2CCN(CCO)CC2)n1 [dasatinib]
Procedure, shortened: as §1

[4] = compound: Cc1ncc(-c2ccnc(Nc3ccc(S(C)(=O)=O)cc3)n2)n1C(C)C
Procedure, shortened: as §1

[5] = compound: Cn1cc(-c2ccc3c(c2)CCN3C(=O)Cc2cccc(C(F)(F)F)c2)c2c(N)ncnc21
Procedure, shortened: as §1

quisinostat = compound: Cn1cc(CNCC2CCN(c3ncc(C(=O)NO)cn3)CC2)c2ccccc21 [quisinostat]
Procedure, shortened: as §1

tipifarnib = compound: Cn1cncc1[C@@](N)(c1ccc(Cl)cc1)c1ccc2c(c1)c(-c1cccc(Cl)c1)cc(=O)n2C [tipifarnib]
Procedure, shortened: as §1

[6] = compound: NC(=O)Nc1cc(-c2cccc(F)c2)sc1C(=O)N[C@H]1CCCNC1
Procedure, shortened: as §1

[7] = compound: NC(=O)c1cnc(N[C@@H]2CCCC[C@@H]2N)nc1Nc1cccc(-n2nccn2)c1
Procedure, shortened: as §1

[8] = compound: NC1(c2ccc(-c3nc4ccn5c(=O)[nH]nc5c4cc3-c3ccccc3)cc2)CCC1
Procedure, shortened: as §1

pictilisib = compound: CS(=O)(=O)N1CCN(Cc2cc3nc(-c4cccc5[nH]ncc45)nc(N4CCOCC4)c3s2)CC1 [pictilisib]
Procedure, shortened: as §1

bafetinib = compound: Cc1ccc(NC(=O)c2ccc(CN3CC[C@H](N(C)C)C3)c(C(F)(F)F)c2)cc1Nc1nccc(-c2cncnc2)n1 [bafetinib]
Procedure, shortened: as §1

Chain of UniProt Q9H9Y4 (Q9H9Y4 whole entry, looked up): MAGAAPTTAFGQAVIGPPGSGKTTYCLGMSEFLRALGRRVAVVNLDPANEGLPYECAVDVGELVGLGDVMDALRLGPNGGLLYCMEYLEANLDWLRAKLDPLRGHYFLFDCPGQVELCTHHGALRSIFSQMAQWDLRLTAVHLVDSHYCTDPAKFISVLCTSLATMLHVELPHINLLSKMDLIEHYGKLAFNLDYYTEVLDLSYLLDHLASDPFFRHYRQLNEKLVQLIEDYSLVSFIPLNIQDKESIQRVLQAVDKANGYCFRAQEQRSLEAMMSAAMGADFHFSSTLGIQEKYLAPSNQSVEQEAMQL
Chain of UniProt Q9P2P5 (Q9P2P5 whole entry, looked up): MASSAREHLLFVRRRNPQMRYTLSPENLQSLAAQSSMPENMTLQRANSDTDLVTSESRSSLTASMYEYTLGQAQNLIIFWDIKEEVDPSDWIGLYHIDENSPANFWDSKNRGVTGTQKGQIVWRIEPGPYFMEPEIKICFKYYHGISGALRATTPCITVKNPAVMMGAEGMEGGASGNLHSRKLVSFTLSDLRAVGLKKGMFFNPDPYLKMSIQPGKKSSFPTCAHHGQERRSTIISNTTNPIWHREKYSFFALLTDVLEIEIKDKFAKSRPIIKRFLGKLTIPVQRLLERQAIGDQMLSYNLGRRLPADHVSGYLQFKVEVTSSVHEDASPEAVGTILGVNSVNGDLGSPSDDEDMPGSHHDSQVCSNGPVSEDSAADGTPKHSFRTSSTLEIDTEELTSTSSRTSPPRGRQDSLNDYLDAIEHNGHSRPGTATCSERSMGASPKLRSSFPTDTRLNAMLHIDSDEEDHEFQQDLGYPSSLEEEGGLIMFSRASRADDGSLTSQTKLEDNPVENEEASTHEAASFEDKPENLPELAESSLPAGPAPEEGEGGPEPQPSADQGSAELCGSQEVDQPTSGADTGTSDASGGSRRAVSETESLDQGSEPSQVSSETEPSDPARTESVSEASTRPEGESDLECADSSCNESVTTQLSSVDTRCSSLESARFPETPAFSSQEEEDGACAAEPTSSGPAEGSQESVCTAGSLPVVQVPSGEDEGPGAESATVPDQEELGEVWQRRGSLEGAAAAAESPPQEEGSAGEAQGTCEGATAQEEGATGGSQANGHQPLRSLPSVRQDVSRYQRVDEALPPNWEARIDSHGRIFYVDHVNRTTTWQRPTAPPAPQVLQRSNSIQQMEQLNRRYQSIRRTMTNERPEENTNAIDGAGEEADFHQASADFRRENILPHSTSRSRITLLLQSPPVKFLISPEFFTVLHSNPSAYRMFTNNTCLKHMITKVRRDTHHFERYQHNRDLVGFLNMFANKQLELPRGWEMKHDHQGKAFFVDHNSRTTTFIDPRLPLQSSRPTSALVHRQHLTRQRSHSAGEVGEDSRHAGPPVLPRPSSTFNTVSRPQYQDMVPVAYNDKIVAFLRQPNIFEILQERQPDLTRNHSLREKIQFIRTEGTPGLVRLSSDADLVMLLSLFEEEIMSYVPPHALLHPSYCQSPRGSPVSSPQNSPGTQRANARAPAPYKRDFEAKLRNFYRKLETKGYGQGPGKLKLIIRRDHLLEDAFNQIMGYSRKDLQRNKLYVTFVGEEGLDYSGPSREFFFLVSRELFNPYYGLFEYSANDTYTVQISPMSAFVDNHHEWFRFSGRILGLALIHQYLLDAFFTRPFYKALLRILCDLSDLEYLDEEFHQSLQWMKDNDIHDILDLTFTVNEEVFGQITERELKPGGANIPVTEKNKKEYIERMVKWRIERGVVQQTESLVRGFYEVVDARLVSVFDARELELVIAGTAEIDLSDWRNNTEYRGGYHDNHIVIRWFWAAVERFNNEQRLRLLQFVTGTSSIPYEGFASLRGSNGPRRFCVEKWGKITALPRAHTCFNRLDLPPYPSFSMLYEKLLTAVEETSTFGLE
Chain of UniProt P02724 (P02724 whole entry, looked up): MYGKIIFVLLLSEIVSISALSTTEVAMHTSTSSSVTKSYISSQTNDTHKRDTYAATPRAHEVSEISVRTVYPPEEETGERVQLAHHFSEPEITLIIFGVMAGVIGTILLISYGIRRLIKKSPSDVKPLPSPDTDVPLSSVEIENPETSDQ
Chain of UniProt Q14571 (Q14571 whole entry, looked up): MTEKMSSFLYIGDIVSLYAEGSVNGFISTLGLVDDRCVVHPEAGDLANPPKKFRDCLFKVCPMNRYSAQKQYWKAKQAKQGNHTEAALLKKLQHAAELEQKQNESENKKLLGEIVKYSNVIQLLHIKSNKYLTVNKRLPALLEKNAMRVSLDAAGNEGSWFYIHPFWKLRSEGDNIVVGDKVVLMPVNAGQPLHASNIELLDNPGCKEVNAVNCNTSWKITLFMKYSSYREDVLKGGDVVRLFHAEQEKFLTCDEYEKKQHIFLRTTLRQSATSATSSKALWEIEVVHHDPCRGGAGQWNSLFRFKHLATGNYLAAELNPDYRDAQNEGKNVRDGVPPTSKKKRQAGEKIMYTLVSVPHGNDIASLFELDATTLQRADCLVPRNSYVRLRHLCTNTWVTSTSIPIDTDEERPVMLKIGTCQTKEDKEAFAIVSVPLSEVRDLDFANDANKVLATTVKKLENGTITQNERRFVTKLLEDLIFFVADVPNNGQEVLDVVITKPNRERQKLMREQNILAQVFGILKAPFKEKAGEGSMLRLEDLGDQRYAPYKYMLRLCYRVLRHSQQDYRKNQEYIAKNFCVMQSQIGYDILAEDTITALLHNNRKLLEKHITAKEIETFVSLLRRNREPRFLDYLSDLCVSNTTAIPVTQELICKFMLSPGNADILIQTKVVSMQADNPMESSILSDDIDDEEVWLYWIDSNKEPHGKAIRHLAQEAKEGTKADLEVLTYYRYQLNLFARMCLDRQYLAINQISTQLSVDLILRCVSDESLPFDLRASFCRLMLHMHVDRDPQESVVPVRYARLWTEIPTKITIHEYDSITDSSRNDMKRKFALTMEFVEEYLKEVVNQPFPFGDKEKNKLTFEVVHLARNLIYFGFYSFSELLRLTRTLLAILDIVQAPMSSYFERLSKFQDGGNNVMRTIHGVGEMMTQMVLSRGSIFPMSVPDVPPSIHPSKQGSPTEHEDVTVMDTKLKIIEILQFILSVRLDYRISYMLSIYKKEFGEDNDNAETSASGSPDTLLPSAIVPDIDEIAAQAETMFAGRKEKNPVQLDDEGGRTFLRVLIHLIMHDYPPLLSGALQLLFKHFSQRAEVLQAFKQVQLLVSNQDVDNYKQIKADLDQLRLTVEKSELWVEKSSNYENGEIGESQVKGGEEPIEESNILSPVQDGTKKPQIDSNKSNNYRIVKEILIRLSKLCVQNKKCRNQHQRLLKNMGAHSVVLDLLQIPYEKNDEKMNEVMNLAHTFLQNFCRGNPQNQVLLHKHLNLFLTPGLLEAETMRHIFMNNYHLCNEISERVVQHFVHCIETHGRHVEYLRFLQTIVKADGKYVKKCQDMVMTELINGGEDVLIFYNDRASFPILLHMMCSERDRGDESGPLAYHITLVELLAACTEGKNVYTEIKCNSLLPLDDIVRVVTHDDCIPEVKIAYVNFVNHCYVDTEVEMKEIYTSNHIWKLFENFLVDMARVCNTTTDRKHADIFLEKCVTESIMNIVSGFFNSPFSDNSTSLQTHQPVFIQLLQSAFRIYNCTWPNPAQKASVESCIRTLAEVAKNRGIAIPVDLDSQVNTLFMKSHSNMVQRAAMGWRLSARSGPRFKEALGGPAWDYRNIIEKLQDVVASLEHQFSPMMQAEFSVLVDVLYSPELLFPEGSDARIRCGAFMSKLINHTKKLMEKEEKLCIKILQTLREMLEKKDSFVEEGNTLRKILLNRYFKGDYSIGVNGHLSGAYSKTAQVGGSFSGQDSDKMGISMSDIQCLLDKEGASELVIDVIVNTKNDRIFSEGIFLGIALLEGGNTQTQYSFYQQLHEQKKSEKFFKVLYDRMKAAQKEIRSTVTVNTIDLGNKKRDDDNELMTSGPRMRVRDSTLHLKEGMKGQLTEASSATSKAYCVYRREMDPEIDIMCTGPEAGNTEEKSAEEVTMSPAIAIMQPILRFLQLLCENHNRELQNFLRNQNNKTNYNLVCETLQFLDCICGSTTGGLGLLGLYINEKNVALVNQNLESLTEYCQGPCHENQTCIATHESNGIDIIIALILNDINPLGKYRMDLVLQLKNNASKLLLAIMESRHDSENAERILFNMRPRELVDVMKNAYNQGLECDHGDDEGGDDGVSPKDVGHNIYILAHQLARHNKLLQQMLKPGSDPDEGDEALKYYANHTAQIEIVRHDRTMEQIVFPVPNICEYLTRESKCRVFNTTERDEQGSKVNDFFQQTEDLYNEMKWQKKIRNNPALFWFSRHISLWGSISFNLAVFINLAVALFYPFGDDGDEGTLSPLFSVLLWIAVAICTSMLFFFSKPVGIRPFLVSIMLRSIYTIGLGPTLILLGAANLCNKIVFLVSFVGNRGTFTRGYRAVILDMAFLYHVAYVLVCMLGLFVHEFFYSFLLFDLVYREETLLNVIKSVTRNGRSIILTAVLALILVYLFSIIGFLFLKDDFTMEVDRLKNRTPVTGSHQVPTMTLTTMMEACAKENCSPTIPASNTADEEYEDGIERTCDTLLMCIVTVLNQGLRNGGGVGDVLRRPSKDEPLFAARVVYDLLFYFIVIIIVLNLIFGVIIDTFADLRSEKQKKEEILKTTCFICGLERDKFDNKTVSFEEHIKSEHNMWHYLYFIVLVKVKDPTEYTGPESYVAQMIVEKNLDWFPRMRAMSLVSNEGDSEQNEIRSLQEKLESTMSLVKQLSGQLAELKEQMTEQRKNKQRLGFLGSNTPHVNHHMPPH
Chain of UniProt Q9Y287 (Q9Y287 whole entry, looked up): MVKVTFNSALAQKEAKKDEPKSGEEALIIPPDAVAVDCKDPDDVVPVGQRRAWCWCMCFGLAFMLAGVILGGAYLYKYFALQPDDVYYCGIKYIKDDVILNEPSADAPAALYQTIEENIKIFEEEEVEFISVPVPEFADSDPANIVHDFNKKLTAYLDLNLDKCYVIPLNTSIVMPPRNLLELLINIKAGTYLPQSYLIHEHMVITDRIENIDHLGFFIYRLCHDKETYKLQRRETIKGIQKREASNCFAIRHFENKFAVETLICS

Target | log2 fold change (lapatinib) | log2 fold change (crizotinib) | log2 fold change [1] | log2 fold change (duvelisib) | log2 fold change (gandotinib) | log2 fold change (tozasertib) | log2 fold change (doramapimod) | log2 fold change [2] | log2 fold change (nilotinib) | log2 fold change [3] | log2 fold change (dasatinib) | log2 fold change [4] | log2 fold change [5] | log2 fold change (quisinostat) | log2 fold change (tipifarnib) | log2 fold change [6] | log2 fold change [7] | log2 fold change [8] | log2 fold change (pictilisib) | log2 fold change (bafetinib)
GPN2 (UniProt Q9H9Y4) | 0.041 | 0.007 | -0.035 | 0.126 | 0.068 | 0.015 | -0.005 | 0.106 | -0.065 | 0.046 | 0.062 | -0.009 | -0.046 | -0.022 | 0.013 | -0.008 | 0.01 | -0.034 |  | 
ITPR2 (UniProt Q14571) | -0.571 |  |  | -0.004 |  |  |  |  | -0.008 | -0.081 | 0.019 | 0.048 | -0.078 |  | 0.003 |  | 0.277 | -0.12 |  | 
HECW2 (UniProt Q9P2P5) |  | -0.075 |  | -0.088 |  | 0.165 | 0.24 |  | -0.147 | 0.021 | -0.031 | -0.092 | -0.103 | -0.513 (active) | -0.041 | -0.035 |  | 0.126 |  | 
HYDIN (UniProt Q4G0P3) | 0.037 |  |  | 0.179 |  | 0.041 |  |  |  |  | -0.034 |  | 0.219 |  |  |  | -0.282 |  |  | 
KATNBL1 (UniProt Q9H079) | -0.013 | -0.066 | 0.05 | 0.164 | -0.021 | 0.169 | -0.069 | 0.01 | -0.057 | -0.143 | 0.068 | -0.159 | -0.073 | 0.035 | 0.198 | 0.158 | 0.017 | 0.023 |  | 
GIT1 (UniProt Q9Y2X7) | 0.029 | -0.015 | 0.009 | -0.08 | -0.076 | -0.002 | -0.004 | -0.007 | 0.03 | -0.062 | -0.05 | -0.042 | 0.036 | -0.045 | -0.086 | 0.035 | -0.007 | -0.026 | -0.007 | -0.047
GYPA (UniProt P02724) | 0.074 | 0.017 | 0.528 (active) | 0.013 | -0.197 | -0.02 | -0.033 | -0.234 |  |  | 0.097 |  | 0.045 | -0.062 |  | 0.026 | -0.047 | -0.024 | -0.01 | 0.229
ITM2B (UniProt Q9Y287) |  | 0.005 | -0.061 | 0.033 | -0.037 |  | 0.007 | 0.138 | 0.012 | -0.028 | 0.023 | -0.002 | -0.031 | 0.015 | -0.012 | 0.018 |  | -0.024 | -0.087 | -0.032
HMGN5 (UniProt Q5JSK9) | -0.04 |  |  |  |  | 0.074 |  |  | -0.074 | 0.062 |  | -0.036 |  |  | 0.076 |  | -0.035 |  | 0.017 | -0.04
HTT (UniProt P42858) |  | -0.042 | -0.012 | -0.016 | -0.124 | 0.002 | 0.006 | 0.094 | -0.106 | 0.003 | 0.001 | 0.072 | 0.072 | -0.081 | -0.072 | 0.041 |  | 0.005 | -0.028 | -0.112
H3-3A (UniProt P84243) | 0.028 | 0.046 | 0 |  | 0.016 | -0.083 | -0.062 | 0.03 |  |  |  |  |  | 0.014 |  | 0.032 | 0 | -0.093 | -0.018 | -0.049
